High-throughput results: PubChem, National Center for Advancing Translational Sciences (NCATS)
Mito fusion yeast = inhibitors of mitochondrial division or activators of mitochondrial fusion; S. cerevisiae fusion-defective mutant growth rescue, CellTiterGlo 48 h; Potency, µM (doses to about 46.1 µM), for inactives: top-dose growth rescue (activation), usual class: activators; 0.23% of 320,000 active; AID 485298; further: potency means the concentration at half of the fitted maximal effect; % of control where 0% means no effect; nearly all actives have a fitted effect of over 45% in size
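Compounds are tested for their ability to restore growth of mitochondrial fusion-defective yeast strains at non-permissive 37C in YPEG medium over 48 hours. Viability is quantified by luciferase luminescence.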
pAkt inh = inhibitors of Akt phosphorylation; AID 651550; activity change, % for hits at 50 µM; Neuro2A IGF-stimulated pAkt S473 HTRF, 20 min; hits give low values; 0.32% of 360,000 active; in the data active means activity change below about -80%; inconclusive means mostly about -51% to -80%; further: on the % scale 0 is the no-effect control and ±100 the full control effect
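Neuro2A cells (4,500/well, DMEM with 0.5% FBS) were treated with compound at a single 50 µM final concentration, stimulated with 6 nM IGF for 20 min at 37 °C, and lysed. Phospho-Akt Ser473 was read by HTRF as 665/615 ratio ×10^4.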
CCT chaperon mod = modulators of cytosolic chaperonin (CCT/TRiC) activity; AID 651819; purified chaperonin ATPase assay, HTRF ADP detection, 30 min; activity change, % (concentration not given with the values), hits read low; 0.3% of 360,000 active; in the data active means activity change below about -30%; further: on the % scale 0 is the no-effect control and ±100 the full control effect
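TRiC (40 or 20 nM final, by batch activity) in 30 mM Tris pH 7.4, 100 mM KCl, 5 mM MgCl2, 1 mM DTT was treated with compound at 76 uM single dose, then 10 uM ATP, 30 min at 37 °C. ADP was read by HTRF Transcreener.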
Anesthetic bind = binds horse apoferritin like a general anesthetic; P02791; apoferritin/1-aminoanthracene competitive binding, fluorescence; Potency, µM (series often up to 77.5 µM), for inactives: at the top dose activity change, negative = displacement, usual class: inhibitors; 0.074% of 350,000 active; AID 485281; further: potency means the concentration at half of the fitted maximal effect; on the % scale 0 is the no-effect control and ±100 the full control effect; nearly all actives have a fitted effect of over 20% in size
Target sequence (P02791 2-175 limits assumed): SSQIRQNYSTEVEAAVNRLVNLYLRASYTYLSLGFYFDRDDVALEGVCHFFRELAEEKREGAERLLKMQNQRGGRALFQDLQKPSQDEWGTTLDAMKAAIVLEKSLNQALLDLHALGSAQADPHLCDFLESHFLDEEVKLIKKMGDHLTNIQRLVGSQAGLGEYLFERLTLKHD
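10 uM apoferritin + 50% sat. 1-AMA, PBS; cpd 10 min RT; Ex380/Em535 endpoint; normalized to free probe vs complex; 4-param Hill fit; propofol titration as pos. ctrl.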
aSyn yeast inh = inhibitors of alpha-synuclein toxicity in yeast. Yeast expressing alpha-synuclein, growth rescue, BacTiter-Glo, 24 h. Potency, µM (series often up to 46.1 µM), for the others: top-dose growth rescue (activation), actives largely listed as activators. 0.14% of 370,000 active. AID 652106; further: potency means the concentration at half of the fitted maximal effect; % of control where 0% means no effect; nearly all actives have a fitted effect of over 65% in size
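Rescue of yeast growth: cells expressing toxic alpha-synuclein, induced in galactose at OD600 0.02, incubated with compound 24 h at 30 C. ATP luminescence quantified growth; inhibitors of toxicity appear as activators.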
TDP43 rescue = TDP-43 toxicity inhibition in yeast. Potency, µM (doses to about 46.1 µM), for inactives: at the highest dose growth rescue (activation), most hits filed as activators. TDP-43 expressing yeast growth rescue, BacTiter-Glo, 24 h. 1.8% of 410,000 active; further: potency means the concentration at half of the fitted maximal effect; % of control where 0% means no effect; nearly all actives have a fitted effect of over 50% in size
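Growth rescue of TDP-43-toxic yeast measured as ATP luminescence (BacTiter-Glo). Cells grown to mid-log in raffinose, induced in galactose at OD600=0.02, exposed to compound 24 hr at 30 deg C.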
Starred values were filed as active, the others as inactive; i = inactive; ? = inconclusive; / = no result given; [ ] = dose if it differs, or a comment. Hits are enriched below; roughly 2.5% of the tested compounds scored in any of these assays. Unless noted, the call rests on the fitted dose curve; in most records, active means well fitted curve in the direction sought with a large enough effect; inconclusive means small, poorly fitted or top-dose-only effect, or another doubt; inactive means no such curve, though single readings can be large; an effect the other way counts as inactive or inconclusive.

SMILES	Mito fusion yeast	pAkt inh	CCT chaperon mod	Anesthetic bind	aSyn yeast inh	TDP43 rescue
Cc1nc2ccc(NC(=O)c3cccc(C(F)(F)F)c3)cc2o1	5%	i	-1	-13%	-12%	11µM*
CN(Cc1ccccc1)C(=O)c1oc(=O)c2ccccc2c1-c1ccccc1	?	i	1	-5%	5%	14µM*
O=c1[nH]c(=O)n([C@H]2C[C@@H](O)[C@@H](CO)O2)cc1C=CBr	-6%	/	/	/	-6%	/
O=C(OCCOCCN=C1NS(=O)(=O)c2ccccc21)c1ccncc1	-3%	-107%*	3	-12%	-5%	-17%
Cc1ccc(-c2nc3ccc(Br)cn3c2Cc2ccccc2)cc1	/	i	2	/	3%	5%
CCn1c(C)c(C)c2cc(C(=O)N3CCN(c4ccccc4)CC3)ccc21	28%	i	0	-7%	21%	22µM*
COc1ccc(OCc2cc(-c3ccc(Cl)cc3)no2)cc1	0%	i	0	1%	0%	0%
Fc1ccc(Nc2nc3nonc3nc2Nc2cccc(C(F)(F)F)c2)cc1	/	/	/	-18%	/	-89%
COCCNc1nc(-c2ccc(Cl)cc2C)c2sccc2n1	/	i	0	/	10%	22µM*
Cc1cccnc1Nc1nc(-c2ccccn2)cs1	4%	i	-1	-3%	?	?
COc1ccc(N2CCN(CCCNC(=O)c3cnn(-c4ccc(F)cc4)c3-n3cccc3)CC2)cc1	/	/	/	1%	0%	0%
CCN(CC)c1ncnc2scc(C3COc4ccccc4O3)c12 (stereo not drawn)	-13%	i	1	8%	2%	18µM*
O=C1C=C(c2cc3ccccc3s2)C[C@@H](c2ccc(Cl)cc2)C1	/	i	-1	/	8%	0%
COc1cc2c(NC3CCN(C(C)C)CC3)nc(N3CCCN(C)CC3)nc2cc1OCCCN(C)C	/	/	/	/	-1%	/
Cn1c(-c2nonc2N)nc2ccccc21	-2%	i	-6	-5%	15%	?
COc1ccc(-c2nnc(SCC(=O)NCCc3ccccc3)o2)cc1	-2%	-124%*	2	0%	-3%	20%
COc1cc2nc(N3CCCN(C)CC3)nc(Nc3ccncc3)c2cc1OC	/	/	/	/	-2%	/
COc1cc(C=O)ccc1OCCOCCOc1c(C)cc(Cl)cc1Cl	4%	i	-3	?	23%	22µM*
Cc1nc(-c2ccccc2)sc1C(=O)Nc1ccccc1F	6%	i	1	-14%	0%	13µM*
CC1(C)Cc2ccccc2C(/C(=N\Nc2cccc(Cl)c2)C(N)=O)=N1	0%	i	-1	-20%	17%	16µM*
CCOC(=O)c1c(NC(=O)/C=C/c2ccccc2)sc2c1CCCC2	/	/	/	-4%	/	11%
CCOc1ccccc1N1CC(C(=O)N(Cc2nnc(-c3ccccc3Cl)o2)C2CC2)CC1=O (stereo not drawn)	-3%	i	-36*	/	4%	5%
O=C(/C=C/c1ccc(Cl)cc1)NCCN1CCOCC1	0%	-95%*	0	-10%	4%	20%
COc1ccc(C(=O)O/N=C(\N)c2ccccc2Cl)cc1OC	-8%	i	1	-4%	-15%	?
COc1ccc(C(=O)NCc2nnc(SCC(=O)c3ccccc3)n2C)cc1	2%	i	-2	-8%	4%	22%[9.22 µM]
SMILES	Mito fusion yeast	pAkt inh	CCT chaperon mod	Anesthetic bind	aSyn yeast inh	TDP43 rescue
O=C(CN1CCSc2ccccc21)NCc1ccccc1F	/	/	/	-4%	10%	13µM*
Cc1ccc(-c2cnn(-c3cccc(C(F)(F)F)c3)c2N)cc1	-3%	i	-2	-20%	0%	28%
CCOC(=O)c1ccccc1NC(=O)c1cnc(N2CCOCC2)c2ccccc12	/	/	/	60%	/	?
CN(C)c1ccc(CC2CCc3ccccc32)cc1 (stereo not drawn)	/	/	/	/	1%	/
CSc1ccc(Cn2c(C)c(C(=O)NCc3ccc4c(c3)OCO4)sc2=O)cc1	/	i	-3	/	-7%	20µM*
O=C1C(Cl)=C(NCC2CCCO2)C(=O)N1c1cccc(Cl)c1Cl (stereo not drawn)	-2%	i	-1	-14%	1%	?
